Screen size: about 360,000 compounds; about 8,200 (2.3%) were called active. The list comes from a sample in which actives are over-represented; it also holds similar structures and randomly drawn compounds. Unmarked numbers belong to inactive results. No stated cut-off is given here; in the data, active means inhibition above about 27%; inactive means the rest.

Sequence of Fructose-bisphosphate aldolase (Mycobacterium tuberculosis (strain ATCC 25618 / H37Rv)) (P9WQA3 whole entry, looked up): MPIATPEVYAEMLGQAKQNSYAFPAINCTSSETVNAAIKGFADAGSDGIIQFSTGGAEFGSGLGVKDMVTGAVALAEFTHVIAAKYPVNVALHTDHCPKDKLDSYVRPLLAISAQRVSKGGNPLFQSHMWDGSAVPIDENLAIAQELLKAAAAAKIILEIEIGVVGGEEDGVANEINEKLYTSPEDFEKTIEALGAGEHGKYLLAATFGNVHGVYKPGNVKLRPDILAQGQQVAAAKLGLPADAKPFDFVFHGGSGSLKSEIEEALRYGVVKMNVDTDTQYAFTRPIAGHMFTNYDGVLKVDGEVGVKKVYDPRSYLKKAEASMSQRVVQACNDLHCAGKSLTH

This assay has as its target Fructose-bisphosphate aldolase (Mycobacterium tuberculosis (strain ATCC 25618 / H37Rv)) (UniProt P9WQA3). In words: M. tuberculosis aldolase activity blockers – biochemical, fluorescence, strain H37Rv, primary screen (AID 588726).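 Further: 0% = vehicle and 100% = reference inhibitor.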 The settings on record: purified M. tuberculosis FBA, fluorescence read-out, at 1 µM, hits give high values.
On to `COc1ccc(NC(=O)c2cccc3c2C(=O)N(CC2CCCO2)C3)cc1OC` (stereo unspecified), for which the inhibition was -1.34%.
On to `CC(C)(C)CC(=O)Nc1nc(C(N)Cc2ccc(C(F)(F)F)cc2)cs1` (stereo unspecified), for which the inhibition was -1.2%.
In the case of `COc1ccc2cc(C(=O)C3CCCN(C(=O)c4sc(C)nc4C)C3)ccc2c1` (stereo unspecified) it was 162% (active); in that of `CC(=O)Nc1cccc(-c2ccnc3c2CC(C)(C(=O)NCc2ccccc2)O3)c1` (stereo unspecified), 1.41%.
Consider `COc1ccc(C(=O)C2CCCN(C(=O)c3cnsn3)C2)c(C)c1` (stereo unspecified), for which the inhibition is 2.56%.
Next, `COc1ccc(CNC(=O)COC(=O)/C=C/c2ccc(S(=O)(=O)N3CCOCC3)cc2)cc1`: -5.75%; `CCCN(CCc1ccccc1)C1CCc2c(O)cccc2C1` (stereo unspecified): 3.16%; `Cc1cccc(CCNC(=O)Cn2ncc3c([nH]c4ccc(C)cc43)c2=O)c1`: 1.24%.
Consider `COc1ccc(C2(O)C(=O)Nc3ccccc32)cc1` (stereo unspecified), for which the inhibition was 1.93%.
Next, `COCCNc1nc(-n2nc(C)cc2C)nc2sc3c(c12)CCCC3`: 35.2% (active).
On to `CC(=O)N1CC(=O)N(CC(=O)Nc2ccc(Br)cc2)C1=S`, for which the inhibition was -0.11%.
Next, `CC(C)(C)c1ccc(C(=O)NCCn2c(N)c(C#N)c3nc4ccccc4nc32)cc1`: 144% (active); `O=C1C=C(c2ccccc2)CCC1`: 3.76%.
In the case of `COc1cccc(NC(=O)CSc2nnc(C3CCCCC3)n2N)c1`, the inhibition is -1.25%.
For the molecule `Cc1ccccc1N1CCN(CCCN2C(=O)C3CCCCN3C2=O)CC1` (stereo unspecified), the inhibition is 0.31%.
For the molecule `CCOc1ccc(-n2c(SCC(N)=O)nnc2-c2ccco2)cc1`, the inhibition is 0.41%.
In the case of `O=C(CSc1ncnc2c1oc1ccccc12)NC1CCCC1` it was -1.09%; in that of `O=C(c1ccccc1)c1cc(-c2ccccn2)c(N2CCOCC2)s1`, -4.69%.
In the case of `Cc1ccc(C(=O)OC(C)CN2CCOCC2)cc1` (stereo unspecified) it was -3.53%.
Next, `O=C(O)c1ccc(-n2nc(-c3ccccc3)c3ccccc3c2=O)cc1`: 2.23%.
Turning to `O=C(CSc1ncn[nH]1)Nc1nc2c(F)c(F)c(F)cc2s1`, the inhibition was 0.81%.
In the case of `O=C(O)CC(Cn1cnnn1)c1ccccc1` (stereo unspecified), the inhibition was 3.12%.
Next, `Cn1c(SCC(=O)Nc2ccc(Br)cc2F)nnc1-c1ccco1`: 1.98%; `Cc1nc2cccnc2nc1C`: -0.64%; `Cc1ccc(S(=O)(=O)N2CCN(C(=O)CSc3cc(C)ccc3C)CC2)c(C)c1`: 29.2% (active).
In the case of `CN(C(=O)COC(=O)c1cc(-c2ccco2)nc2ccccc12)C1CCS(=O)(=O)C1` (stereo unspecified) it was 4.55%; in that of `CC(=O)Nc1ccc(Sc2ccccc2C(=O)N2CCCC2)cn1`, 1.32%; in that of `Cc1nc2nc(COc3ccccc3)[nH]n2c(=O)c1C`, 0.07%.
Next, `Cc1cc(=O)oc2cc(OCC3CC(c4ccccc4Cl)=NO3)ccc12` (stereo unspecified): 9.86%; `Cc1[nH]nc(-c2ccc(OCc3cnn(-c4ccccc4)c3)cc2O)c1Oc1ccc(Cl)cc1`: 3.96%; `Cc1cccc(-c2cnc(C(O)c3ccc4ccccc4c3)[nH]2)c1` (stereo unspecified): -1.57%.
As to `Cc1ccc(/C([O-])=C(/C(=S)NCc2ccco2)[n+]2ccccc2)cc1[N+](=O)[O-]`, the inhibition is 1.54%.
Consider `CCCCN(CCCC)CC(O)Cn1c2ccccc2c(=O)c2ccccc21` (stereo unspecified), for which the inhibition is 71.2% (active).
Next, `COc1cccc(N(C(=O)c2ccn[nH]2)C2(C(=O)Nc3c(C)cccc3C)CCCCC2)c1`: -2.93%; `COC(=O)[C@]1(Cc2ccccc2)N[C@H](CN(C)S(=O)(=O)c2ccc(OC(F)(F)F)cc2)[C@@H]2C(=O)N(C)C(=O)[C@@H]21`: 0.06%; `CCCC1OC23CCCCC2C(C#N)(C#N)C1(C#N)C(=N)O3` (stereo unspecified): 48.2% (active).
In the case of `CS(=O)(=O)N(Cc1ccccc1Cl)c1ccc(C(=O)NCc2cccnc2)cc1` it was -3.74%.
Next, `Cc1ccc(SCC(=O)NNC(=O)c2ccc(S(C)(=O)=O)cc2)cc1`: 0.63%; `Cc1ccc2nc(/C(C#N)=C\c3ccc(OC(=O)c4cccs4)cc3)[nH]c2c1`: 36.1% (active); `CN(C)c1nc(-c2cccnc2)nc(-c2ccc(Cl)cc2)c1C#N`: -3.84%.
`COc1ccccc1CNC(=O)Cn1c(=O)oc2cc(Cl)ccc21`: the inhibition was -1.01%.
In the case of `Cc1cc(C)c2nc(-c3ccco3)cc(C(=O)O)c2c1` it was 105% (active).
In the case of `CN1C[C@@H](CO)O[C@@H](n2cnc3c(N4CCN(CCO)CC4)ncnc32)C1` it was -1.44%; in that of `COC(=O)N1CN(C(=O)OC)CN(C(=O)OC)C1`, 0.37%; in that of `O=c1c(-c2ccccc2)coc2cc(O)ccc12`, 32.2% (active).
On to `Cc1cc(C(=O)N2CCN(c3ccccn3)CC2)c(C)o1`, for which the inhibition was 9.35%.
In the case of `CC(C)(C)C(=O)Nc1cccc(-c2ccc[nH]2)n1` it was 29.7% (active).
As for `Cc1nc2ccc(NC(=S)N3CCC(C)CC3)cc2nc1C`, the inhibition is 5.9%.
As for `NNc1cccc(C=Cc2ccccc2)cc1=O`, the inhibition is 21.6%.
Take `Cc1nc(-c2ccc(Cl)cc2)sc1C1(C)CC(c2ccc(Br)cc2)=NO1` (stereo unspecified): the inhibition is -1.45%.
As to `COc1ccc2sc(-c3ccc(N(C)C)cc3)c(-c3ccc4cc[nH]c4c3)c2c1`, the inhibition is 41% (active).
In the case of `Cn1nc(-c2ccc(Cl)cc2)c2cc(C(=O)NCc3ccco3)sc21`, the inhibition is 43.5% (active).
In the case of `CCOC(=O)[C@H]1[C@H]2COc3cc(OC)ccc3[C@@H]2N2C(=O)CN(Cc3ccc(Cl)cc3)C(=O)[C@@]12C` it was -3.3%.
Turning to `O=C(NCc1ccccc1)C1CNCC(C(=O)NCc2ccccc2)C1` (stereo unspecified), the inhibition is -0.79%.
Next, `COc1ccc(C(=O)OCc2cc(=O)n3ccsc3n2)cc1F`: -2.01%; `O=c1cc(CN2CCCCCCC2)c2c(ccc3ccccc32)o1`: 17%; `Cc1ccccc1CSc1nnc(Cn2c(=O)sc3ccccc32)n1C`: 3.39%.
For the molecule `C=CCO/N=C/C1=C(O)C(C(=O)OC)C(C)(C)CC1=O` (stereo unspecified), the inhibition was 0.55%.
For `COc1ccccc1CN1CCNC(=O)C1CC(=O)N(C)CC1CCOCC1` (stereo unspecified), the inhibition was 0.79%.
In the case of `COc1ccc(NC(=O)CCC(=O)N2CCN(S(=O)(=O)c3ccc(C)cc3)CC2)c(OC)c1` it was -0.33%.
Next, `CC(=O)N1CCN(C(=O)c2cc(-c3ccc(C)o3)nc3ccccc23)CC1`: 131% (active); `COC(=O)[C@H]1C[C@H](OC(=O)NCc2ccccc2)[C@@]2(O)CN(S(=O)(=O)c3ccc(C)cc3)CC2[C@H]1C(=O)OC` (stereo partly specified): 0.56%.
In the case of `Nc1nc2cc(Cl)ccc2n1N` it was 1.5%; in that of `Cc1ccsc1C1C(C#N)=C(N)OC2=C1C(=O)CC(C)(C)C2` (stereo unspecified), 5.8%.
Turning to `O=C(O)CCN1C(=O)CC2(CCCCC2)C1=O`, the inhibition was 1.19%.
Turning to `CCc1nccn1CCC(=O)N1CCCC(N2CCN(c3ccccc3F)CC2)C1` (stereo unspecified), the inhibition was -1.12%.
In the case of `O=C(Nc1ccc(Cl)cc1)C1Cc2c(-c3ccc4c(c3)OCO4)ccnc2O1` (stereo unspecified) it was 26.8%; in that of `O=C(NCC(=O)N1CCN(c2ccccc2O)CC1)c1ccc2ccccc2c1`, 1.15%.
In the case of `COc1cc(NC(=O)CSC(=S)N2CCCC2)c(OC)cc1Cl` it was 9.36%.
In the case of `S=C(NC1CCCCC1)NN1CCOCC1` it was -5.42%.
As for `CCOC(=O)C1CCCN(C(=O)c2ccc(CS(=O)(=O)c3ccc(Br)cc3)o2)C1` (stereo unspecified), the inhibition was 1.86%.

Source of the values: PubChem BioAssay AID588726 (The Scripps Research Institute Molecular Screening Center, 2011).
